Measurements: PubChem BioAssay (Tox21)
Unmarked numbers belong to inactive results. Records with an inconclusive call do not appear. Where a call stands in place of a potency, no number is given. Active and inactive are the calls of the source. Unless noted, calls follow the shape of the full dose curve.

How the values were obtained:
[1] = Nuclear factor erythroid 2-related factor 2/antioxidant responsive element (Nrf2/ARE) small molecule agonists: qHTS cell viability counter screen in human keratinocytes (AID 1919968; active = well fitted curve in the direction sought with a large enough effect in the repeat runs; an effect the other way counts as inactive or inconclusive; also: nearly all actives have a fitted effect of over 55% in size; also: potency is read from the fitted curve at half-maximal effect)
Procedure, shortened: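 Viability counter-screen: KeratinoSens reporter cells, DMSO-delivered compounds, 23 h at 37 C, CellTiter-Fluor fluorescence.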

[2] = Nuclear factor erythroid 2-related factor 2/antioxidant responsive element (Nrf2/ARE) small molecule agonists: luciferase reporter gene qHTS assay in human keratinocytes (AID 1919969); also: nearly all actives have a fitted effect of over 35% in size; also: potency is read from the fitted curve at half-maximal effect
[3] = target: KiSS-1 receptor (Homo sapiens) (UniProt Q969F8); test: Human kisspeptin (KISS1R) small molecule agonists, calcium flux assay in KISS1R-HEK293 cells (AID 1920064; active = well fitted curve in the direction sought with a large enough effect in the repeat runs; an effect the other way counts as inactive or inconclusive)
Sequence of KiSS-1 receptor (Homo sapiens) (Q969F8 whole entry, looked up): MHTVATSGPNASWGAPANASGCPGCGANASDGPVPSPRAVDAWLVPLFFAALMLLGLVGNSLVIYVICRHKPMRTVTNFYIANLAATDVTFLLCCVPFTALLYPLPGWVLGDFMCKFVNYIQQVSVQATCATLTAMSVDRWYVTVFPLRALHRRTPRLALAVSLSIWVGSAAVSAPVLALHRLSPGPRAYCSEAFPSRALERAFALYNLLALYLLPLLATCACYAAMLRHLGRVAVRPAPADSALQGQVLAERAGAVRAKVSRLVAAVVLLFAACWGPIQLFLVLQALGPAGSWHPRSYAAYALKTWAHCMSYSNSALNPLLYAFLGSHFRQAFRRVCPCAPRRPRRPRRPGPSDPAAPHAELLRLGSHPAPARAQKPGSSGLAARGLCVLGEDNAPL
Procedure, shortened: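 Intracellular calcium mobilization in KISS1R-HEK293 cells was recorded by fluorescence (Ex/Em 480/540) for 3 min following compound addition to cells pre-loaded 1 h with calcium dye.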

[4] = G protein-coupled receptor (GPCR) small molecule agonists, calcium flux assay: HEK293 wild type cell line counter screen (AID 1920065)
Procedure, shortened: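 In this agonist-mode screen, ATP is the positive control and DMSO the vehicle. Cells grow 18 h before a 1 h dye incubation at 37 C; signal is taken at Ex/Em 480/540 over 3 min.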

[5] = p53 small molecule agonists, cell-based qHTS assay with human liver microsomes (AID 1963577)
Procedure, shortened: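 Cells carrying a p53-responsive bla reporter were rested 5 h (37 C, 5% CO2) before compound transfer. Human liver microsomes plus NADPH, 0.5 mg/mL final apiece, supplied metabolism during the 16 h 37 C exposure.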

[6] = p53 small molecule agonists, cell-based qHTS assay with rat liver microsomes: qHTS cell viability counter screen (AID 1963580); also: nearly all actives have a fitted effect of over 45% in size; also: potency is read from the fitted curve at half-maximal effect
Procedure, shortened: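 Intracellular ATP, by CellTiter-Glo luminescence, defines viability. HCT-116 p53RE-bla cells, 4,000 per well, were compound-treated in the presence of rat liver microsomes and NADPH for 16 h at 37 C.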

[7] = target: 5-hydroxytryptamine receptor 2A (Homo sapiens) (UniProt P28223); test: 5-hydroxytryptamine receptor 2A (HTR2A) small molecule agonists, cell-based qHTS assay (AID 1963587); also: nearly all actives have a fitted effect of over 30% in size; also: potency is read from the fitted curve at half-maximal effect
Sequence of 5-hydroxytryptamine receptor 2A (Homo sapiens) (P28223 whole entry, looked up): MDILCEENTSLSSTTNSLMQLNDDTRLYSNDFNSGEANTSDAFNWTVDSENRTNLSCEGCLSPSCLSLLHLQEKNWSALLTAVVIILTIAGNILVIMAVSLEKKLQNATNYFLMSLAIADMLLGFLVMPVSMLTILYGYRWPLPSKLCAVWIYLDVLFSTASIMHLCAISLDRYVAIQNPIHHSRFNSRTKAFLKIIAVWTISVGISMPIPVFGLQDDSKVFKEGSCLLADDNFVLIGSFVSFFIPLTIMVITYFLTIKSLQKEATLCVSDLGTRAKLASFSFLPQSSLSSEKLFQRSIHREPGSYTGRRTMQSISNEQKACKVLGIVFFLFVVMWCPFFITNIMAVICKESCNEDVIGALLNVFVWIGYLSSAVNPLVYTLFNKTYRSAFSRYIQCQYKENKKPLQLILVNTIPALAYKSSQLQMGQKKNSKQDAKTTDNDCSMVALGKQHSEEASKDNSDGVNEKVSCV
Procedure, shortened: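 Kinetic calcium-flux fluorescence (2 min, 1 sec intervals) after compound addition in agonist mode. HTR2A-CHO cells were cultured 18 h, then dye-loaded 1 h at 37 C.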

[8] = target: Muscarinic acetylcholine receptor M1 (Homo sapiens) (UniProt P11229); test: Cholinergic receptor muscarinic 1 (CHRM1) small molecule antagonists, cell-based qHTS assay (AID 1963588); also: nearly all actives have a fitted effect of over 40% in size
Sequence of Muscarinic acetylcholine receptor M1 (Homo sapiens) (P11229 whole entry, looked up): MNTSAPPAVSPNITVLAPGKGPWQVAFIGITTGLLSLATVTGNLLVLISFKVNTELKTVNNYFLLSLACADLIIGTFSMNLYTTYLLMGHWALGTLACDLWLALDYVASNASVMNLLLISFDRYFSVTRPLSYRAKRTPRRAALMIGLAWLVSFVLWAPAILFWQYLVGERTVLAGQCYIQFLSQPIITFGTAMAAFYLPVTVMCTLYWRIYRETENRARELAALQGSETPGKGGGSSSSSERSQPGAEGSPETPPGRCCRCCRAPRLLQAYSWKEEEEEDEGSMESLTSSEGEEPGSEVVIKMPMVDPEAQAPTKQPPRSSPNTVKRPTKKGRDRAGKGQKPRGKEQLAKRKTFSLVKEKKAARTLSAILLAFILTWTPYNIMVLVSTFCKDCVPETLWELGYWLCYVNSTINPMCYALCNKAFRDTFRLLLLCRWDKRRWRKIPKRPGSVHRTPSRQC
Procedure, shortened: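 CHRM1-CHO calcium-flux assay, antagonist mode. Cells were seeded 18 h, dye-loaded 1 h at 37 C and given compound for 5 min at RT, then acetylcholine was added at 50nM. FDSS fluorescence was read 3 min; 15 concentrations, three runs.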

[9] = target: Muscarinic acetylcholine receptor M1 (Homo sapiens) (UniProt P11229); test: Cholinergic receptor muscarinic 1 (CHRM1) small molecule agonists, cell-based qHTS assay (AID 1963589); also: nearly all actives have a fitted effect of over 35% in size
Procedure, shortened: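 Stable CHRM1-CHO cells (human receptor) were incubated 18 h, dye-loaded for 1 h at 37 C and exposed to test compounds for agonist activity, with calcium-dependent fluorescence followed kinetically.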

[10] = target: Beta-2 adrenergic receptor (Homo sapiens) (UniProt P07550); test: Adrenergic beta2 receptor (ADRB2) small molecule antagonists, cell-based qHTS assay (AID 1963592); also: series mostly up to about 92 µM; nearly all actives have a fitted effect of over 50% in size
Sequence of Beta-2 adrenergic receptor (Homo sapiens) (P07550 whole entry, looked up): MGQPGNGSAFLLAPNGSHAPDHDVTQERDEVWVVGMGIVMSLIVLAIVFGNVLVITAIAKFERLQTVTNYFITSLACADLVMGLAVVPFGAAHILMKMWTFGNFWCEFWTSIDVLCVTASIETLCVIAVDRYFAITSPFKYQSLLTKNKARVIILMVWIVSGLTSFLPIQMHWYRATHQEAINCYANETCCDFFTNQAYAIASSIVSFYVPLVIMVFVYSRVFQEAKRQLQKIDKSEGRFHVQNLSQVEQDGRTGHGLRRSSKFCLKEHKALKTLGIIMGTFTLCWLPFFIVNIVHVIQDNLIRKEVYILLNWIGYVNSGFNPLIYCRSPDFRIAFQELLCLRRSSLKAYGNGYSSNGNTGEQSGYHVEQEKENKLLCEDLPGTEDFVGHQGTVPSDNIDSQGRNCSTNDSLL
Procedure, shortened: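 Cells (CHO, stable ADRB2 overexpression) incubated 18-20hr at 37C; compounds added from DMSO; agonist mix (1nM isoproterenol, 100uM IBMX, 25uM Ro-20-1724) added; 0.5hr RT; d2-cAMP and anti-cAMP-cryptate added; 1hr RT; 665/615 nm read.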

[11] = target: Beta-2 adrenergic receptor (Homo sapiens) (UniProt P07550); test: Adrenergic beta2 receptor (ADRB2) small molecule agonists, cell-based qHTS assay (AID 1963593);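 also: CHO cells stably overexpressing human ADRB2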
Procedure, shortened: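 CHO cells stably over-expressing ADRB2 were plated overnight at 37C, then dosed with compounds plus a stimulation mix containing 100uM IBMX and 25uM Ro-20-1724 for 0.5hr at room temperature. cAMP was measured by HTRF competition, 1hr.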

[12] = target: D(2) dopamine receptor (Homo sapiens) (UniProt P14416); test: Dopamine D2 receptor (DRD2) small molecule agonists, cell-based qHTS assay (AID 1963594); also: nearly all actives have a fitted effect of over 35% in size
Sequence of D(2) dopamine receptor (Homo sapiens) (P14416 whole entry, looked up): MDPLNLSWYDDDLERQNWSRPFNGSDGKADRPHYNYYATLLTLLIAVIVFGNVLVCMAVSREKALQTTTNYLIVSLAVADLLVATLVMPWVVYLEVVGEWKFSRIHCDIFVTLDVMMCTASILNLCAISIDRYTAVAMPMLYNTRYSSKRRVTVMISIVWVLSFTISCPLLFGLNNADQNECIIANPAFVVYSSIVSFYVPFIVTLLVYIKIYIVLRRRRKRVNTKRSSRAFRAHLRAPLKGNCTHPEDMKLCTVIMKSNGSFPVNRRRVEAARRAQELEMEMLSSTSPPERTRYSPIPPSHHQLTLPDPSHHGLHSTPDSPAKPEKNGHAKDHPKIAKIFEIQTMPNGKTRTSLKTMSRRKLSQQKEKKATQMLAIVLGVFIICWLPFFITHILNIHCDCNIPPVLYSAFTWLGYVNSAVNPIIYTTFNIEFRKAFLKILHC
Procedure, shortened: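 cAMP accumulation in DRD2-HEK293 cells measured by HTRF after 1 h detection; compounds added 10 min before NKH477 (200nM […]) forskolin-analogue stimulation, 30 min at room temperature, with Ro20-1724 present at 0.1 mM final.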

[13] = target: D(2) dopamine receptor (Homo sapiens) (UniProt P14416); test: Dopamine D2 receptor (DRD2) small molecule antagonists, cell-based qHTS assay (AID 1963595; active = well fitted inhibition curve with a large enough effect in the signal ratio in the repeat runs, with a control signal flat; the % refers to the signal ratio; also: potency is read from the fitted curve at half-maximal effect)
Procedure, shortened: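 HEK293 cells stably expressing DRD2 were preincubated with 0.1 mM Ro20-1724, then with compound for 10 min at room temperature. Cells were stimulated with 200 nM NKH477 plus 12 nM quinpirole for 30 min, and cAMP was read by HTRF.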

[14] = p53 small molecule agonists, cell-based qHTS assay with human liver microsomes: qHTS cell viability counter screen (AID 1963579); also: nearly all actives have a fitted effect of over 45% in size
Procedure, shortened: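 Seed p53RE-bla cells at 4,000 per well; incubate 5 h at 37 C; add compound, human liver microsomes and NADPH; incubate 16 h at 37 C; add CellTiter-Glo; after 30 min at room temperature, read luminescence.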

[15] = p53 small molecule agonists, cell-based qHTS assay: qHTS cell viability counter screen (AID 1963581); also: nearly all actives have a fitted effect of over 45% in size
Procedure, shortened: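 Compounds are pinned onto HCT-116 p53RE-bla cells and left 16 h at 37 C. Following the reporter FRET read, ATP is quantified by CellTiter-Glo luminescence after 30 min at room temperature.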

[16] = target: 5-hydroxytryptamine receptor 2A (Homo sapiens) (UniProt P28223); test: 5-hydroxytryptamine receptor 2A (HTR2A) small molecule antagonists, cell-based qHTS assay (AID 1963586); also: nearly all actives have a fitted effect of over 45% in size; also: potency is read from the fitted curve at half-maximal effect
Procedure, shortened: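 Antagonist-mode intracellular calcium assay: DOI (4 nM) added after 5 min compound pre-incubation at room temperature to dye-loaded HTR2A-CHO cells. Fluorescence followed for 3 min, sampled every second.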

[17] = cAMP Responsive Elements (CRE) small molecule agonists, cell-based qHTS assay (AID 1963590)
Procedure, shortened: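 FRET-based beta-lactamase readout (LiveBLAzer B/G, 2 h RT) quantified CRE activation in HEK 293T CRE-bla cells after 3 h treatment with DMSO-dissolved compounds.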

[18] = cAMP Responsive Elements (CRE) small molecule antagonists, cell-based qHTS assay (AID 1963591; active = well fitted inhibition curve with a large enough effect in the signal ratio in the repeat runs, not every such curve was filed as active; the % refers to the signal ratio)
Procedure, shortened: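 qHTS in CRE-bla HEK 293T cells: compound in DMSO, then 0.25 uM NKH477 (final), 3 h at 37 °C/5% CO2; beta-lactamase FRET read-out after 2 h substrate incubation.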

[19] = p53 small molecule agonists, cell-based qHTS assay with rat liver microsomes (AID 1963578)
Procedure, shortened: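 Fluorescence from a beta-lactamase reporter under a p53 response element was measured after cells had been incubated 16 h at 37 C with test compound and rat liver microsomes plus NADPH (0.5 mg/mL final each).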

| SMILES | Potency [1] | Potency [2] | Potency [3] | Potency [4] | Potency [5] | Potency [6] | Potency [7] | Potency [8] | Potency [9] | Potency [10] | Potency [11] | Potency [12] | Potency [13] | Potency [14] | Potency [15] | Potency [16] | Potency [17] | Potency [18] | Potency [19] |
| --- | --- | --- | --- | --- | --- | --- | --- | --- | --- | --- | --- | --- | --- | --- | --- | --- | --- | --- | --- |
| CCCCCCCCn1sc(Cl)c(Cl)c1=O | 13.7 µM (active) | 4.86 µM (active) | inactive | inactive | inactive | 36.3 µM (active) | 43.6 µM (active) | inactive | inactive | inactive | inactive | inactive | 27.3 µM (active) | – | – | – | – | – | – |
| COc1ccc(/C=N/NC(=O)c2ccncc2)cc1OC | inactive | inactive | inactive | inactive | – | inactive | inactive | inactive | inactive | inactive | – | – | inactive | inactive | inactive | inactive | inactive | inactive | – |
| O=S(=O)(O)c1cc(Cl)c(Cl)cc1Cl | inactive | inactive | inactive | inactive | inactive | inactive | – | inactive | inactive | inactive | – | inactive | inactive | inactive | inactive | inactive | inactive | inactive | – |
| O=S1(=O)CCCC1 | inactive | inactive | inactive | inactive | – | inactive | inactive | inactive | inactive | inactive | inactive | inactive | inactive | inactive | inactive | inactive | inactive | inactive | – |
| CC(=O)Nc1ccc(S(=O)(=O)Cl)cc1 | inactive | inactive | inactive | inactive | – | inactive | inactive | inactive | – | inactive | inactive | inactive | inactive | inactive | inactive | inactive | – | inactive | – |
| CO/N=C(/C(=O)N[C@@H]1C(=O)N2C(C(=O)O)=C(Cn3nnc(C)n3)CS[C@H]12)c1csc(N)n1 | inactive | inactive | inactive | inactive | – | inactive | inactive | inactive | inactive | inactive | inactive | inactive | inactive | inactive | inactive | – | inactive | inactive | – |
| CCO[Si](CC(C)C)(OCC)OCC | inactive | inactive | inactive | inactive | inactive | inactive | – | inactive | inactive | inactive | – | – | inactive | – | inactive | inactive | inactive | inactive | – |
| CC(=O)S[C@@H]1CC2=CC(=O)CC[C@]2(C)[C@H]2CC[C@@]3(C)[C@@H](CC[C@@]34CCC(=O)O4)[C@H]12 | inactive | 24.3 µM (active) | inactive | inactive | – | inactive | – | – | – | inactive | – | inactive | – | inactive | inactive | – | – | – | inactive |
| CCN(CC)CCNC(=O)COc1ccc(OC)cc1 | inactive | inactive | inactive | inactive | – | inactive | inactive | inactive | inactive | inactive | inactive | inactive | inactive | inactive | inactive | inactive | inactive | inactive | inactive |
| C=CCOC(=O)c1ccc(C(=O)OCC=C)c(C(=O)OCC=C)c1 | inactive | inactive | inactive | inactive | – | inactive | inactive | inactive | inactive | inactive | inactive | inactive | inactive | inactive | inactive | 33.4 µM (active) | inactive | inactive | – |
| COc1cccc2c1C(=O)c1c(O)c3c(c(O)c1C2=O)C[C@@](O)(C(=O)CO)C[C@@H]3O[C@H]1C[C@H](N)[C@H](O[C@@H]2CCCCO2)[C@H](C)O1 | 9.44 µM (active) | 2.66 µM (active) | inactive | inactive | – | 3.97 µM (active) | 10.7 µM (active) | inactive | inactive | inactive | – | – | – | inactive | inactive | – | inactive | – | inactive |
| O=C(Cl)c1cccc([N+](=O)[O-])c1 | inactive | inactive | inactive | inactive | – | inactive | – | – | inactive | inactive | – | inactive | inactive | inactive | inactive | inactive | inactive | inactive | – |
| Cc1c(C)c2c(c(C)c1OC(=O)c1cccnc1)CC[C@@](C)(CCC[C@H](C)CCC[C@H](C)CCCC(C)C)O2 | inactive | inactive | inactive | inactive | – | inactive | inactive | inactive | inactive | inactive | inactive | inactive | inactive | inactive | inactive | inactive | inactive | inactive | – |
